PubChem BioAssay AID493056 (National Center for Advancing Translational Sciences (NCATS), 2011)
Where “and” joins values, the source holds several entries; their conditions need not be identical. Equal values may be shown once. In all, about 360,000 compounds went through this assay and about 2,400 (0.67%) were called active. No stated cut-off is given here; in the data, active means enhancement above about 30%; inactive means the rest. Only a selection was taken, and actives are over-represented in it overall. The source holds several records for some structures; these can differ, active in one and inactive in another.

target: Thyrotropin-releasing hormone receptor (Homo sapiens) (UniProt P34981); test: qHTS for Small Molecule Agonists and Allosteric Enhancers of Human TRH Receptor: Primary Screen for Enhancers; settings: TRHR cells, fluo-8 calcium fluorescence, EC20 TRH enhancement; at 2 µM; stronger effect = higher value; further: 0% is about no effect
Procedure, shortened: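 Enhancer read-out: after compound pinning and an initial kinetic agonist-mode read, an EC20 of TRH (10 nM final) was injected and fluo-8 calcium signal (Ex 480/Em 530) followed at 1 s/cycle for 100 cycles in TRHR-expressing cells.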

Thyrotropin-releasing hormone receptor (Homo sapiens), sequence (P34981 whole entry, looked up): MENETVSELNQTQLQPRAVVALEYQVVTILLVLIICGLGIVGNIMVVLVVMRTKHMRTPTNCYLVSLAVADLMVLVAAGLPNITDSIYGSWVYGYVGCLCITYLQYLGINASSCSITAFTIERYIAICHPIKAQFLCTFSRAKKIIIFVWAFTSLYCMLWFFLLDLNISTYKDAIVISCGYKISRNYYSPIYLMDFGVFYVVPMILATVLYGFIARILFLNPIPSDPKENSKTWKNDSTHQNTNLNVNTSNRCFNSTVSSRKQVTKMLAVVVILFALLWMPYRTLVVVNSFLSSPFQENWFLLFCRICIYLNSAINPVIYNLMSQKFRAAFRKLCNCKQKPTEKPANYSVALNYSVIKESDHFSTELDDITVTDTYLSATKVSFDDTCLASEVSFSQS

| SMILES | enhancement |
| --- | --- |
| Cc1ccccc1-n1nc(C)c2cc(C(=O)NC3CC3)sc21 | -3% (inactive) |
| Cc1ccc(Cl)c(OCC(=O)NN2CCN(C)CC2)c1 | 1.82% (inactive) |
| CSc1nnnn1-c1c(C)cc(C)cc1C | 41.9% (active) |
| COc1cccc(-n2cc(C(=O)NCc3cccc(Cl)c3)c3ccccc3c2=O)c1 | -3.45% (inactive) |
| O=C(CSc1ccc(-c2cccs2)nn1)Nc1ccccc1F | 35.3% (active) |
| CCCC(=O)C1=C(N(C)c2ccccc2)CC(C)(C)C(C(=O)OC)C1=O (stereo not given) | 36.8% (active) |
| Cc1cc(C)cc(Nc2ncnc3onc(-c4ccc(F)cc4)c23)c1 | 5.09% (inactive) |
| COc1cccc(C2/C(=C(/O)c3ccncc3)C(=O)C(=O)N2CCCN(C)C)c1 (stereo not given) | 5.69% (inactive) |
| CCOc1ccc(C(=O)c2cn(Cc3ccc(F)cc3)c3ccc(F)cc3c2=O)cc1 | -6.47% (inactive) |
| O=C(NCC(=O)N(CC1CCCO1)C(C(=O)NC1CCCCC1)c1ccccc1)c1ccco1 (stereo not given) | 35.9% (active) |
| O=C1C(=O)N(CCCO)C(c2ccccc2)/C1=C(\O)c1ccc(Br)cc1 (stereo not given) | 46.2% (active) |
| CC(C)C[C@H](NC(=O)NCCc1ccc(Cl)cc1)C(=O)O | -5.99% (inactive) |
| Cc1ccc(C(=O)Nc2cc3c(cc2N2CCCC2)n(C)c(=O)c(=O)n3C)cc1 | 32.4% (active) |
| O=C(CSc1nnc(-c2ccccc2F)o1)Nc1cccc(C(F)(F)F)c1 | 8.13% (inactive) |
| COC(=O)c1cc(N2CCNCC2)nc2ccccc12 | 50.7% (active) |
| CCCC(=O)Nc1cc2nn(-c3ccccc3)nc2cc1C | -3.06% (inactive) |
| CCOc1ccc(CCNC(=O)c2ccc3c(c2)sc2nc(-c4ccc(F)cc4)cn23)cc1OCC | 0.915% (inactive) |
| CC1CC(C)CN(C(=O)CCNC(=O)Cn2cnc3ccccc3c2=O)C1 (stereo not given) | 2.77% (inactive) |
| CCCn1c2ccccc2c2cnn(CC(=O)N(C)c3ccccc3CC)c(=O)c21 | 33.2% (active) |
| COc1ccccc1Nc1nc(N)nc(N)c1S(=O)(=O)c1ccccc1 | 2.56% (inactive) |
| c1cnc(N2CCN(c3ccc4ccccc4n3)CC2)nc1 | 45.5% (active) |
| O=C(COC(=O)C12CC3CC(CC(C3)C1)C2)NCc1ccco1 | -2.58% (inactive) and 33.9% (active) |
| Cc1cc(C)cc(NC(=O)Cn2nc(N3CCN(c4ccccc4)CC3)ccc2=O)c1 | -3.13% (inactive) |

| SMILES | enhancement |
| --- | --- |
| CCC(=O)Nc1ccccc1C(=O)N1CCN(Cc2ccccc2)CC1 | 8.38% (inactive) |
| COc1ccc(C(=O)N2CCC(c3nc4ccccc4o3)CC2)cc1 | 6.96% (inactive) |
| O=C(CNC(=O)c1ccc(Cl)cc1Cl)OC(C(=O)Nc1cc(C(F)(F)F)ccc1Cl)c1ccccc1 (stereo not given) | 10.6% (inactive) |
| O=c1c2ccccc2n(Cc2cccc(Cl)c2)c(=O)n1Cc1ccccc1 | 1.58% (inactive) |
| Cc1ccc(Cl)cc1N1CCN(C(=O)C2CCC(CNS(=O)(=O)c3cccs3)CC2)CC1 (stereo not given) | 4.4% (inactive) |
| O=C(CC12CC3CC(CC(C3)C1)C2)NCc1ccco1 | -4.28% (inactive) |
| O=C(Nc1ccccc1)c1cccnc1Nc1ccccc1 | 47.9% (active) |
| CCCc1cc(=O)[nH]c(SCC(=O)N2C(C)CCCC2C)n1 (stereo not given) | 6.92% (inactive) |
| CCOC(=O)c1ccccc1NC(=O)CCc1c(C)nc2c(c1C)c(=O)n(C)c(=O)n2C | -7.61% (inactive) |
| Cc1ccc(C(=O)NC2CCN(C#N)CC2)cc1 | -0.515% (inactive) |
| Cc1ccc(S(=O)(=O)N2CCN(CC(=O)N/N=C/c3ccc(Br)s3)CC2)cc1 | 47.7% (active) |
| Cc1ccc(C)c(N2CCN(S(=O)(=O)c3ccc4c(c3)C(C(C)C)C(=O)N4)CC2)c1 (stereo not given) | -4.92% (inactive) |
| COc1ccc(CN2CCN(C(=O)CCC(=O)Nc3nnc(C(C)C)s3)CC2)cc1F | -5.21% (inactive) |
| CCOc1ccc(NC(=O)c2cc3c(=O)n(Cc4cccs4)ccc3nc2C)cc1 | 2.83% (inactive) |
| CCCNC(=O)CCc1c(C)nc2c(c(C)nn2-c2ccc(C)cc2)c1C | 7.28% (inactive) |
| COc1ccc(N=Nc2c(-c3ccc(OC)cc3)[nH]oc2=O)cc1 | 5.67% (inactive) |
| CCOc1ccc(CNC(=O)c2cc(-c3ccc(Cl)s3)nc3ccccc23)cc1 | 9.74% (inactive) |
| O=C(CSc1ccc(-c2ccccn2)nn1)Nc1ccccc1 | -3.04% (inactive) |
| COc1ccc2c(c1)C=C(C(=O)NCc1cc(Br)ccc1OC)CO2 | -3.71% (inactive) |
| CC(Sc1nnc(CNC(=O)c2ccccc2F)n1C)C(=O)Nc1nccs1 (stereo not given) | -1.71% (inactive) |
| CCn1c(=O)c(=O)n(CC)c2cc(N3CCCCC3)c(NC(=O)c3ccc(Cl)cc3)cc21 | 4.4% (inactive) |
| COc1cc(OC)cc(C(=O)Nc2ccc3nc(Nc4cccc(C(F)(F)F)c4)cc(C)c3c2)c1 | -5.96% (inactive) |
| COc1ccc(Cl)cc1NC(=O)CN(C)CC(=O)Nc1ccc2c(c1)OCO2 | -3.24% (inactive) |

| SMILES | enhancement |
| --- | --- |
| CC1CCN(C(=O)COC(=O)c2cc(=O)[nH]c3ccccc23)CC1 | -7.78% (inactive) |
| CCOC(=O)c1ccc(-n2c(CCC(=O)O)ccc2-c2ccccc2)cc1 | -12.3% (inactive) and 10.9% (inactive) |
| COc1ccc(CCNC(=O)C(=O)NCC(c2ccco2)S(=O)(=O)c2cccs2)cc1OC (stereo not given) | -2.44% (inactive) |
| O=C(CC1CCCCC1)NCc1ccco1 | 14.2% (inactive) |
| Cc1cc(C)cc(NC(=O)CCCc2nc(-c3ccccc3Cl)no2)c1 | -21.4% (inactive) |
| O=C(COC(=O)CCCSc1nc2ccccc2[nH]1)Nc1ccc(Oc2ccccc2)cc1 | 1.7% (inactive) |
| O=C(Cn1cnc2ccccc2c1=O)NCC1COc2ccccc2O1 (stereo not given) | 38.9% (active) |
| CCCn1c2ccccc2c2cnn(CC(=O)N(CC)c3cc(C)ccc3C)c(=O)c21 | -3.36% (inactive) |
| CCCCn1c(N)c(N(CC)C(=O)c2ccc(N(C)S(=O)(=O)c3ccc(C)cc3)cc2)c(=O)[nH]c1=O | 37.2% (active) |
| CCOC(=O)c1cc(-c2ccccc2)n(CCC(=O)Nc2ccccc2CC)c1C | 14% (inactive) |
| CCc1ccc(/C=C2\SC(N3CCOCC3)=NC2=O)cc1 | 38.7% (active) |
| C/C(=N\OC(=O)c1ccccc1)c1c(C)nc2cc(C)ccn12 | -2.45% (inactive) |
| Cc1cc(-c2ccccc2)n2nc(C)c(-c3ccccc3)c2n1 | -0.179% (inactive) |
| COc1cccc(NC(=O)CSC2=Nc3ccccc3C3=NC(CC(=O)NC4CCCCC4)C(=O)N23)c1 (stereo not given) | -3.86% (inactive) |
| Cc1cc(NS(=O)(=O)c2ccc3oc(=O)c4ncn(C)c4c3c2)ccc1Br | -12.1% (inactive) |
| O=[S+]([O-])(c1ccc2c(c1)OCCO2)N1CCN([S+](=O)([O-])c2c(Cl)cc(Cl)cc2Br)CC1 | -1.85% (inactive) |
| Clc1ccc(COn2c(-c3ccc(Cl)cc3Cl)nc3ncccc32)cc1 | -14.4% (inactive) |
| CN(C)c1ccc(Nc2c3c4c(cccc4n(C)c2=O)C(=O)c2ccccc2-3)cc1 | 30.8% (active) |
| Cc1ccn2c(Nc3ccc4c(c3)OCCO4)c(-c3ccc(C)s3)nc2c1 | -3.6% (inactive) |
| CC(C)(C)OC(=O)N1CCC(c2c(C(=O)N3CCN(c4cccc(Cl)c4)CC3)cnn2-c2cccc(Cl)c2)CC1 | -12.3% (inactive) |
| Cc1sc(NC(=O)C2=COCCO2)c(C#N)c1C | 2.25% (inactive) |
| CCc1nnc(NC(=O)CCC(=O)N2CCN(c3cc(C)ccc3C)CC2)s1 | 10.6% (inactive) |
| Cc1cccc(NC(=O)c2nnn(CC(=O)Nc3ccc(C(C)C)cc3)c2N)c1C | 16.4% (inactive) |

| SMILES | enhancement |
| --- | --- |
| N/C(=N\OC(=O)c1ccc2c(c1)OCO2)c1ccc(Br)cc1 | -2.97% (inactive) |
| COc1ccccc1C(=O)N(Cc1ccc(C)o1)C1CCS(=O)(=O)C1 (stereo not given) | 0.844% (inactive) |
| Cc1cc2c(s1)c1cnn(Cc3c(F)cccc3Cl)c(=O)c1n2C | 10.5% (inactive) |
| CN(C)S(=O)(=O)c1cccc(NC(=S)NCc2ccc3c(c2)OCO3)c1 | 34% (active) |
| Cn1c(C(=O)N2CCC(C(=O)N3CCN(c4ccccc4)CC3)CC2)cc2sccc21 | 0.218% (inactive) |
| Cc1ccc(C(=O)Nc2c(C(=O)NC(C)(C)C)oc3ccccc23)cc1 | 6.66% (inactive) |
| O=C(c1ccccn1)c1ncc(C(F)(F)F)cc1Cl | 1.39% (inactive) |
| CN(CC(=O)Nc1ccccc1C(F)(F)F)C(=O)Cc1ccccc1F | 1.5% (inactive) |
| COc1ccccc1N1CCN(C(=O)C2Cc3ccccc3CN2C(=O)c2ccco2)CC1 (stereo not given) | 6.6% (inactive) |
| Cc1ccc(-n2cnc3cc(C(=O)NCCC4=CCCCC4)ccc32)cc1Cl | -5.29% (inactive) |
| S=C(Nc1ccc(Br)cc1Cl)NC1CCN(Cc2ccccc2)CC1 | 1.92% (inactive) |
| CCOc1ccc(-c2cc3nc(C4CCN(C(=O)OC(C)(C)C)CC4)c(C(=O)Nc4cccc(CC)c4)cn3n2)cc1 | 12.9% (inactive) |
| O=C(Cn1nc(Cc2cccnc2)c2ccccc2c1=O)NCC1COc2ccccc2O1 (stereo not given) | 0.892% (inactive) |
| CCc1ccc(NC(=O)c2cc(S(=O)(=O)NC3CCCCCC3)ccc2F)cc1 | 3.53% (inactive) |
| CCOc1ccc(NC(=O)COc2ccc(C(=O)N3CCC(C(N)=O)CC3)cc2OC)cc1 | 1.2% (inactive) |
| COc1cc(OC)c(NC(=O)c2cnc(N3CCCC3)nc2C)cc1Cl | 0.561% (inactive) |
| COc1ccc(Cl)cc1NC(=O)CN(C)Cc1ccc(OC)c(OC)c1 | 56.6% (active) |
| CC1=CC(C)(C)N(C(=O)CSc2nnc(-c3ccccc3)o2)c2ccc(C)cc21 | 35.8% (active) |
| Cc1ccc(NNC(=O)c2cccs2)cc1Cl | -3.86% (inactive) |
| COc1ccc(S(=O)(=O)c2cn(C)c3cc(N4CCCCC4)c(F)cc3c2=O)cc1 | 7.82% (inactive) |
| CN(C)S(=O)(=O)c1cccc(NC(=O)COc2ccc3ccccc3c2)c1 | -1.36% (inactive) |
